In PubChem BioAssay (Tox21):
Records with an inconclusive call do not appear. A call without a number means that no potency is given here. Activity calls are given as the source filed them. Unless noted, calls follow the shape of the dose curve; as a rule, active = well fitted curve in the direction sought with a large enough effect in the repeat runs; inconclusive = weak or mixed curves; inactive = no such curve, though single readings can be large; an effect the other way counts as inactive or inconclusive.

Experiments:
[1] = A CellTox Green Cytotoxicity Assay to monitor cytotoxicity in HepG2 cells - 0 hour (AID 1224882); also: nearly all actives have a fitted effect of over 35% in size
Summary of the method: (§1)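 Fluorescent DNA-binding dye, 600 HepG2 cells/well, 5 h preincubation then compound in DMSO; same plates read at 0–40 h, 37 C.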

[2] = A CellTox Green Cytotoxicity Assay to monitor cytotoxicity in HepG2 cells - 32 hour (AID 1224883); also: nearly all actives have a fitted effect of over 50% in size
Summary of the method: as §1

[3] = A CellTox Green Cytotoxicity Assay to monitor cytotoxicity in HEK293 cells - 8 hour (AID 1224884); also: nearly all actives have a fitted effect of over 35% in size
Summary of the method: (§2)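 Homogeneous no-lysis format: HEK293 cell suspension mixed with CellTox Green reagent, seeded, incubated 5 h at 37 C/5% CO2, then dosed by pintool with compound in DMSO.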

[4] = qHTS RealTime-Glo MT Cell Viability Assay in HepG2 cells - 16 hour (AID 1224885); also: nearly all actives have a fitted effect of over 50% in size
Summary of the method: (§3)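 Cell number in HepG2 cultures estimated from NanoLuc luminescence generated by metabolic reduction of a prosubstrate by living cells. The homogeneous, nonlytic format allowed repeated reads at 0, 8, 16, 24, 32 and 40 h of compound exposure.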

[5] = qHTS RealTime-Glo MT Cell Viability Assay in HEK293 cells - 24 hour (AID 1224886); also: nearly all actives have a fitted effect of over 50% in size; also: potency is read from the fitted curve at half-maximal effect
Summary of the method: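 Homogeneous bioluminescent viability format in HEK293 cells (600 cells/well). Following 5 h at 37 C/5% CO2, 23 nL compound was pintooled; the signal was measured repeatedly during 40 h incubation.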

[6] = qHTS RealTime-Glo MT Cell Viability Assay in HEK293 cells - 8 hour (AID 1224887); also: nearly all actives have a fitted effect of over 50% in size; also: potency is read from the fitted curve at half-maximal effect
Summary of the method: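 Measured as luminescence from the same continuously cultured HEK293 wells at successive time points (0, 8, 16, 24, 32, 40 h) after compound addition. Reagent present from seeding; dosing at 5 h; incubation 37 C.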

[7] = A CellTox Green Cytotoxicity Assay to monitor cytotoxicity in HEK293 cells - 16 hour (AID 1224888); also: nearly all actives have a fitted effect of over 35% in size
Summary of the method: as §2

[8] = qHTS RealTime-Glo MT Cell Viability Assay in HepG2 cells - 0 hour (AID 1224889); also: nearly all actives have a fitted effect of over 50% in size
Summary of the method: as §3

[9] = qHTS assay to identify small molecule antagonists of the estrogen receptor alpha (ER-alpha) signaling pathway using the BG1 cell line in the presence of 0.1 nM 17-beta-estradiol - cell viability counter screen (AID 1259241); also: nearly all actives have a fitted effect of over 40% in size; also: potency is read from the fitted curve at half-maximal effect
Summary of the method: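 Estradiol-stimulated (0.1 nM) VM7Luc4E2 cells exposed to compounds 22 hr; viability measured by fluorescence of cleaved CellTiter-Fluor substrate after 30 min.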

[10] = qHTS assay to identify small molecule antagonists of the androgen receptor (AR) signaling pathway using the MDA cell line in the presence of 0.5 nM R1881 - cell viability counter screen (AID 1259242); also: nearly all actives have a fitted effect of over 45% in size; also: potency is read from the fitted curve at half-maximal effect
Summary of the method: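 Human breast carcinoma MDA-kb2 cells, cultured without CO2, receive compounds alongside 0.5 nM (final) R1881 agonist. After 16 hr at 37C, viability is taken as live-cell protease signal.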

[11] = target: Estrogen receptor (Homo sapiens) (UniProt P03372); assay: qHTS assay to identify small molecule antagonists of the estrogen receptor alpha (ER-alpha) signaling pathway using the BG1 cell line in the presence of 0.1 nM 17-beta-estradiol (AID 1259244); also: nearly all actives have a fitted effect of over 50% in size; also: potency is read from the fitted curve at half-maximal effect
Summary of the method: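 Seeding of stripped-serum-adapted VM7Luc4E2 cells, 24 h attachment, compound transfer, then 0.1 nM final 17beta-estradiol; after 22 h incubation, ONE-Glo reagent and luminescence reading.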

[12] = qHTS assay to identify small molecule HDAC inhibitors (AID 1259364); also: potency is read from the fitted curve at half-maximal effect;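 also: wild-type HCT-116 cells with endogenous class I/II HDAC activity; nearly all actives have a fitted effect of over 45% in size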
Summary of the method: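 After a 2 hr compound incubation (37C, 5% CO2), HCT-116 cells seeded at 1,500/well the day before received HDAC-Glo reagent; signal read as luminescence after 30 min at room temperature.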

[13] = qHTS assay to identify small molecule HDAC inhibitors - cell viability counter screen (AID 1259365); also: nearly all actives have a fitted effect of over 50% in size; also: potency is read from the fitted curve at half-maximal effect
Summary of the method: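 After overnight seeding at 1,500 cells per well, wild-type HCT-116 cultures took up compounds in DMSO for 2hr at 37 C. Viable cell content came from luminescence with CellTiter-Glo.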

[14] = qHTS assay to identify small molecule agonists of the sonic hedgehog signaling (Shh) pathway - cell viability counter screen (AID 1259366); also: nearly all actives have a fitted effect of over 50% in size; also: potency is read from the fitted curve at half-maximal effect
Summary of the method: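 Same-well cytotoxicity read. Gli1-Luc reporter 3T3 cells; compounds 24hr, 37C/5% CO2; CellTiter-Fluor fluorescence.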

[15] = qHTS assay to identify small molecule antagonists of the sonic hedgehog signaling (Shh) pathway - cell viability counter screen (AID 1259367); also: nearly all actives have a fitted effect of over 55% in size; also: potency is read from the fitted curve at half-maximal effect
Summary of the method: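 Cytotoxicity was assessed in parallel with Shh reporter activity by measuring live-cell protease fluorescence (CellTiter-Fluor) in NIH/3T3 cells stably carrying Gli1-Luc, treated with compound under conditioned medium stimulation for 23 hr plus 1 hr reagent incubation.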

[16] = qHTS assay to identify small molecule antagonists of the sonic hedgehog signaling (Shh) pathway (AID 1259369; calls by dose curve; also: nearly all actives have a fitted effect of over 45% in size; also: potency is read from the fitted curve at half-maximal effect)
Summary of the method: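 Gli1 transcriptional reporter (firefly Luc) in NIH/3T3 background, conditioned-medium activated. 24hr exposure, luminescence endpoint.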

[17] = A CellTox Green Cytotoxicity Assay to monitor cytotoxicity in HepG2 cells - 8 hour (AID 1224890); also: nearly all actives have a fitted effect of over 45% in size
Summary of the method: as §1

[18] = target: Androgen receptor (Homo sapiens) (UniProt P10275); assay: qHTS assay to identify small molecule antagonists of the androgen receptor (AR) signaling pathway using the MDA cell line in the presence of 0.5 nM R1881 (AID 1259243); also: nearly all actives have a fitted effect of over 50% in size; also: potency is read from the fitted curve at half-maximal effect
Summary of the method: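 Cells: MDA-kb2 (MMTV-luc). Stimulus: 0.5 nM R1881. Time: 16 hr, 37C, no CO2. Detection: ONE-Glo luminescence after 30 min at RT.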

[19] = qHTS assay to identify small molecule agonists of the sonic hedgehog signaling (Shh) pathway (AID 1259368; calls by dose curve;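 also: NIH/3T3-derived 3T3Gli1-Luc cells carrying a stable Gli1-driven firefly luciferase reporter; series mostly up to about 92 µM; nearly all actives have a fitted effect of over 15% in size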)
Summary of the method: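 Stable NIH/3T3 Gli1-Luc reporter clone; 24 hr cpd exposure after a 4 hr settling period; luminescence endpoint.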

[20] = qHTS assay to identify small molecule phospholipidosis (PLD) inducers (AID 1259344; active = well fitted curve in the direction sought with a large enough effect; an effect the other way counts as inactive or inconclusive)
Summary of the method: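 Cells (HepG2, 900 per well) attach for 4 h, receive LipidTOX Red and compound together, incubate 24 h at 37 C, are fixed 30 min with paraformaldehyde/Hoechst, then imaged at one site per well.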

Chain of Androgen receptor (Homo sapiens) (P10275 whole entry, looked up): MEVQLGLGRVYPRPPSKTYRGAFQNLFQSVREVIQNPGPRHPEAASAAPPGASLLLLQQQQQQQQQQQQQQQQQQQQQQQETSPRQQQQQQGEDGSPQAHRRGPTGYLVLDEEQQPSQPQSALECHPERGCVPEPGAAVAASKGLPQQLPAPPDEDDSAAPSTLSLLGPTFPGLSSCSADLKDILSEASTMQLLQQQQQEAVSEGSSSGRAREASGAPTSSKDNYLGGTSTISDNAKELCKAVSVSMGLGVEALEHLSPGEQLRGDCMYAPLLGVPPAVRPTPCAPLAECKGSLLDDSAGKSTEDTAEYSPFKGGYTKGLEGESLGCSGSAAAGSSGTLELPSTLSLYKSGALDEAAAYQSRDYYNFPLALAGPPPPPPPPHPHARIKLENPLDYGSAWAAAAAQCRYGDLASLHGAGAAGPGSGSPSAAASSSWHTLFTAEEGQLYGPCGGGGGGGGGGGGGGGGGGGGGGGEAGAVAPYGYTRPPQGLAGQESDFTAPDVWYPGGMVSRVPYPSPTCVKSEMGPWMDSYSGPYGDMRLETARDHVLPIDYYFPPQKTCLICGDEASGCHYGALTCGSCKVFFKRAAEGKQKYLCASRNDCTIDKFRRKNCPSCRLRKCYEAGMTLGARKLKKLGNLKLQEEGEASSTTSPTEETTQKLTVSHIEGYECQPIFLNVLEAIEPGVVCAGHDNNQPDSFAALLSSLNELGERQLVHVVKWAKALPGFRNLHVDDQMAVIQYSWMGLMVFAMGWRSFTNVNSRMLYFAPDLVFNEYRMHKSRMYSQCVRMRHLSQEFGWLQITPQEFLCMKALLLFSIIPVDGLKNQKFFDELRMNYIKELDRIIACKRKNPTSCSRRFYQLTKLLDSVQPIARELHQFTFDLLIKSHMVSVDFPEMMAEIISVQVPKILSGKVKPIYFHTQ
Chain of Estrogen receptor (Homo sapiens) (P03372 whole entry, looked up): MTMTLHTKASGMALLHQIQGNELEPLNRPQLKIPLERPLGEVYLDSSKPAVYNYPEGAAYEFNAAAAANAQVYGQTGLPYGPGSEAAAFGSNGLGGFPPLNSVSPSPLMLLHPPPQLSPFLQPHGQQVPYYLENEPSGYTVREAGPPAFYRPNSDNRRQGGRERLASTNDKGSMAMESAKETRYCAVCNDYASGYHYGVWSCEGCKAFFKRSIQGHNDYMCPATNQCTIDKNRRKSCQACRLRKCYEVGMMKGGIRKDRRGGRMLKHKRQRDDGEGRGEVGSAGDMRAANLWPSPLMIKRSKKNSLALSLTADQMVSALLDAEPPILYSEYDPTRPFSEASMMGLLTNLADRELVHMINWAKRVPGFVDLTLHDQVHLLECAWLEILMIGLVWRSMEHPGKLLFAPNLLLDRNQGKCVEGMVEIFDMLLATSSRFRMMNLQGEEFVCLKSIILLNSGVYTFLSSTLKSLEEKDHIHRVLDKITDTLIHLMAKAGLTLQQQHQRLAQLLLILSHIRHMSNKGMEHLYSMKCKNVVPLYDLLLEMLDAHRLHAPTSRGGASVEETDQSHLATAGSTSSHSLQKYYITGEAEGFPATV

CCN(Cc1cccc(S(=O)(=O)O)c1)c1ccc(C(=C2C=CC(=[N+](CC)Cc3cccc(S(=O)(=O)O)c3)C=C2)c2ccc(O)cc2S(=O)(=O)[O-])cc1
Potency [1]: inactive | Potency [2]: inactive | Potency [3]: inactive | Potency [4]: inactive | Potency [5]: inactive | Potency [6]: inactive | Potency [7]: inactive | Potency [8]: inactive | Potency [9]: 16.6 µM (active) | Potency [10]: 18.6 µM (active) | Potency [11]: 16.6 µM (active) | Potency [12]: 3.71 µM (active) | Potency [13]: 9.32 µM (active) | Potency [14]: 16.6 µM (active) | Potency [15]: 16.6 µM (active) | Potency [16]: 4.67 µM (active)

COc1cc(OC)c2ccc(=O)oc2c1
Potency [1]: inactive | Potency [2]: inactive | Potency [3]: inactive | Potency [4]: inactive | Potency [5]: inactive | Potency [6]: inactive | Potency [7]: inactive | Potency [17]: inactive | Potency [10]: inactive | Potency [18]: inactive | Potency [11]: inactive | Potency [12]: inactive | Potency [13]: inactive | Potency [14]: inactive | Potency [15]: inactive | Potency [19]: inactive

C1CCCCC1
Potency [1]: inactive | Potency [2]: inactive | Potency [3]: inactive | Potency [4]: inactive | Potency [5]: inactive | Potency [6]: inactive | Potency [7]: inactive | Potency [8]: inactive | Potency [10]: inactive | Potency [12]: inactive | Potency [13]: inactive | Potency [14]: inactive | Potency [15]: inactive | Potency [19]: inactive | Potency [16]: inactive

C[C@@H]1C[C@H]2[C@@H]3CCC4=CC(=O)C=C[C@]4(C)[C@@]3(F)[C@@H](O)C[C@]2(C)[C@@]1(O)C(=O)COP(=O)(O)O
Potency [1]: inactive | Potency [2]: inactive | Potency [3]: inactive | Potency [4]: inactive | Potency [5]: inactive | Potency [6]: inactive | Potency [7]: inactive | Potency [17]: inactive | Potency [9]: inactive | Potency [10]: inactive | Potency [11]: inactive | Potency [20]: inactive | Potency [12]: inactive | Potency [13]: inactive | Potency [14]: inactive | Potency [15]: inactive | Potency [19]: inactive

CCSC(=O)N(CC)CC
Potency [1]: inactive | Potency [2]: inactive | Potency [3]: inactive | Potency [4]: inactive | Potency [5]: inactive | Potency [6]: inactive | Potency [7]: inactive | Potency [8]: inactive | Potency [17]: inactive | Potency [11]: inactive | Potency [12]: inactive | Potency [13]: inactive | Potency [14]: inactive | Potency [15]: inactive | Potency [16]: inactive

CC(=O)OCC(=O)[C@@]1(OC(C)=O)[C@@H](C)C[C@H]2[C@@H]3C[C@H](F)C4=CC(=O)C=C[C@]4(C)[C@@]3(F)[C@@H](O)C[C@@]21C
Potency [1]: inactive | Potency [2]: inactive | Potency [3]: inactive | Potency [4]: inactive | Potency [5]: inactive | Potency [6]: inactive | Potency [7]: inactive | Potency [17]: inactive | Potency [10]: inactive | Potency [20]: inactive | Potency [12]: inactive | Potency [13]: inactive | Potency [14]: inactive | Potency [15]: inactive | Potency [19]: inactive

CCN(CC)CCOc1ccccc1C(=O)CCc1ccccc1
Potency [1]: inactive | Potency [2]: inactive | Potency [3]: inactive | Potency [4]: inactive | Potency [5]: 10.7 µM (active) | Potency [6]: 10.7 µM (active) | Potency [7]: inactive | Potency [8]: inactive | Potency [9]: inactive | Potency [10]: inactive | Potency [11]: inactive | Potency [20]: inactive | Potency [12]: inactive | Potency [14]: inactive | Potency [15]: inactive | Potency [19]: inactive

CC(=O)OCCC(C)CC(C)(C)C (centres undefined)
Potency [1]: inactive | Potency [2]: inactive | Potency [3]: inactive | Potency [4]: inactive | Potency [5]: inactive | Potency [6]: inactive | Potency [7]: inactive | Potency [8]: inactive | Potency [9]: inactive | Potency [10]: inactive | Potency [11]: inactive | Potency [12]: inactive | Potency [13]: inactive | Potency [14]: inactive | Potency [15]: inactive | Potency [19]: inactive | Potency [16]: inactive

C[C@H](CS)C(=O)N1CCC[C@H]1C(=O)O
Potency [1]: inactive | Potency [2]: inactive | Potency [3]: inactive | Potency [4]: inactive | Potency [5]: inactive | Potency [6]: inactive | Potency [7]: inactive | Potency [8]: inactive | Potency [9]: inactive | Potency [18]: inactive | Potency [20]: inactive | Potency [12]: inactive | Potency [14]: inactive | Potency [15]: inactive | Potency [19]: inactive | Potency [16]: inactive

CCCCCCC(O)CCOC(C)=O (centres undefined)
Potency [1]: inactive | Potency [2]: inactive | Potency [3]: inactive | Potency [4]: inactive | Potency [5]: inactive | Potency [6]: inactive | Potency [7]: inactive | Potency [8]: inactive | Potency [9]: inactive | Potency [10]: inactive | Potency [11]: inactive | Potency [12]: inactive | Potency [13]: inactive | Potency [14]: inactive | Potency [15]: inactive | Potency [19]: inactive | Potency [16]: inactive

COc1ccc(C)cc1
Potency [1]: inactive | Potency [2]: inactive | Potency [3]: inactive | Potency [4]: inactive | Potency [5]: inactive | Potency [6]: inactive | Potency [7]: inactive | Potency [8]: inactive | Potency [17]: inactive | Potency [10]: inactive | Potency [12]: inactive | Potency [13]: inactive | Potency [14]: inactive | Potency [15]: inactive | Potency [19]: inactive | Potency [16]: inactive

CCN(CC)C(=O)/C(C#N)=C/c1cc(O)c(O)c([N+](=O)[O-])c1
Potency [1]: inactive | Potency [2]: inactive | Potency [3]: inactive | Potency [4]: inactive | Potency [5]: inactive | Potency [6]: inactive | Potency [7]: inactive | Potency [8]: inactive | Potency [17]: inactive | Potency [18]: 23.7 µM (active) | Potency [11]: inactive | Potency [20]: inactive | Potency [14]: inactive | Potency [19]: inactive | Potency [16]: inactive

Nc1ccc(N=Nc2ccc(N)cc2)cc1
Potency [1]: inactive | Potency [2]: inactive | Potency [3]: inactive | Potency [4]: inactive | Potency [5]: inactive | Potency [6]: inactive | Potency [7]: inactive | Potency [8]: inactive | Potency [17]: inactive | Potency [11]: inactive | Potency [12]: 12.2 µM (active) | Potency [13]: inactive | Potency [19]: inactive

CC(C)C1CCC(C(=O)N[C@H](Cc2ccccc2)C(=O)O)CC1 (some centres undefined)
Potency [1]: inactive | Potency [2]: inactive | Potency [3]: inactive | Potency [4]: inactive | Potency [5]: inactive | Potency [6]: inactive | Potency [8]: inactive | Potency [17]: inactive | Potency [9]: inactive | Potency [10]: inactive | Potency [11]: inactive | Potency [20]: inactive | Potency [12]: inactive | Potency [13]: inactive | Potency [14]: inactive | Potency [15]: inactive | Potency [19]: inactive | Potency [16]: inactive

COc1ccc(C(=O)NCc2ccc(OCCN(C)C)cc2)cc1OC
Potency [1]: inactive | Potency [2]: inactive | Potency [3]: inactive | Potency [4]: inactive | Potency [5]: inactive | Potency [6]: inactive | Potency [7]: inactive | Potency [8]: inactive | Potency [9]: inactive | Potency [10]: inactive | Potency [11]: inactive | Potency [20]: inactive | Potency [12]: inactive | Potency [13]: inactive | Potency [14]: inactive | Potency [15]: inactive | Potency [16]: inactive
